# An excerpt weighted towards active compounds, which were near 7% of everything screened.
# ADAM17 inh: inhibitors of human ADAM17; inhibition, % at 6.95 µM; 370,000 compounds, 0.83% hits; recombinant ADAM17, EDANS/DABCYL FRET peptide cleavage; P78536;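 active = inhibition above the mean of compounds lying between control limits plus 3 SD, set per campaign, cut at about 8.5% in these data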;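 also: 0% = DMSO-only wells as the low control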
# proKLK7 act: activators of human kallikrein-7 zymogen | 370,000 compounds, 0.9% hits | activation, % at 7 µM | P49862 | purified proKLK7, EDANS-DABCYL substrate fluorescence; 100% is mature enzyme control, 0% vehicle;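 active = activation above the mean of all tested compounds plus 3 SD, computed per campaign excluding outliers beyond control limits, cut at about 13% in these data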
# ADAM10 inh: inhibitors of human ADAM10 | AID 720582 | inhibition, % at 7 µM | 370,000 compounds, 0.62% hits | recombinant ADAM10, EDANS/DABCYL FRET peptide cleavage, 3 h;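 active = inhibition above a per-campaign cutoff equal to the mean of compounds falling between control-based bounds plus 3 SD, cut at about 20% in these data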;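 also: 0% = DMSO wells while the 100% control is not disclosed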
# rCAG RNA binder: molecules binding r(CAG) RNA repeats. r(CAG) RNA repeat, TO-PRO-1 dye displacement fluorescence. inhibition, % at 3 µM. 370,000 compounds, 1.3% hits;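 active = inhibition above the plate cutoff, the mean of all test compounds on that plate plus 3 SD, cut at about 35% in these data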;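 also: 0% = DMSO alone and 100% = 100 µM mitoxantrone as full dye displacement; higher means more dye released from RNA so lower well fluorescence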
# AHR activator: human AHR activation; activation, % at 5 µM; P35869; 320,000 compounds, 2.5% hits; AHR-responsive luciferase reporter cells, luminescence; in the data active = activation above about 47%;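 also: 0% = vehicle wells and 100% = reference agonist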
# Target sequence (P35869 whole entry, looked up): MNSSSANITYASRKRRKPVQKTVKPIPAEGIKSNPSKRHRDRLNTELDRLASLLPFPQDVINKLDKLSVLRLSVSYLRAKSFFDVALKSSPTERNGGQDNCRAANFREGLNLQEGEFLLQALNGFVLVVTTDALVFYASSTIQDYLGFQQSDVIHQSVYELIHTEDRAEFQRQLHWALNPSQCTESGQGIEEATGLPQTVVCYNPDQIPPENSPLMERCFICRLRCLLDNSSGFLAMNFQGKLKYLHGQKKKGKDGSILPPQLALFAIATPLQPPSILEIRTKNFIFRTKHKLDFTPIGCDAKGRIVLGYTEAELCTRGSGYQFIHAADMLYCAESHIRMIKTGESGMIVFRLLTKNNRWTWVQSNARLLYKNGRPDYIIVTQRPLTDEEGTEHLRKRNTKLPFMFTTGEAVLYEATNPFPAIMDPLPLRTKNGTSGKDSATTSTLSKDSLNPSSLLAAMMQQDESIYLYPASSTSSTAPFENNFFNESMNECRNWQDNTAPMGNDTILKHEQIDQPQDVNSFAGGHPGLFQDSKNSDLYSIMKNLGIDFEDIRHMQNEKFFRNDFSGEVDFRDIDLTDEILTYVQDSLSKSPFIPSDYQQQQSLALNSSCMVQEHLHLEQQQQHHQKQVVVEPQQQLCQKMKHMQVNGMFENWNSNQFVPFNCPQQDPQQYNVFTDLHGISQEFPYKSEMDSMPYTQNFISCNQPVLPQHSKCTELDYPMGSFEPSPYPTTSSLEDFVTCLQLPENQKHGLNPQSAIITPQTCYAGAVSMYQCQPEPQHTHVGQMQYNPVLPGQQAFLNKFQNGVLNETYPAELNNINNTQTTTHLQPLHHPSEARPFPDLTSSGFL
# NR3A LBD binder: modulates the human NR3A ligand-binding domain | NR3A LBD differential scanning fluorimetry, Tm shift; 0% = protein alone, 100% = glycine-bound protein | AID 1259313 | 340,000 compounds, 2.5% hits | Tm shift relative to glycine control, % at 25 µM;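 active = melting temperature shift of at least 10% of the positive control shift, at one fixed dose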
# proKLK7 act conf: confirmation of human kallikrein-7 zymogen activators. shares compounds with proKLK7 act. purified proKLK7, EDANS-DABCYL substrate fluorescence; scaled: vehicle 0, mature enzyme 100. activation, % at 7 µM. 3,200 compounds, 68% hits;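 active = activation, as change over the incubation, above the mean of all tested compounds plus 3 SD, cut at about 13% in these data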
# EDANS interfere: fluorescence interference counter-screen for KLK7 activators; shares compounds with proKLK7 act; EDANS-DABCYL substrate fluorescence interference, no enzyme, 4 h; solvent 0%, active enzyme control 100%; activation, % at 7 µM; 3,200 compounds, 80% hits; AID 686952;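 active = activation above the all-compound mean plus 3 SD, ignoring values outside control-based bounds, cut at about 4.8% in these data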;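 also: value is the 4 h activation minus the activation read at time zero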
# K7 EDANS ctr: counter-screen for kallikrein-7 activators: EDANS-DABCYL interference, dose response. AID 720493. 250 compounds, 20% hits. shares compounds with proKLK7 act. EDANS-DABCYL peptide fluorescence interference, no enzyme. EC50, µM;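 active = compounds that raise the fluorescence signal in this interference counterscreen, with EC50 at or below 10 µM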;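 also: intact quenched peptide substrate alone read at 355 nm excitation and 520 nm emission; signal is fluorescence gain from T0 to T4 after four hours at room temperature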
# An asterisk follows results filed as active; i = inactive; x = no result shown.
SMILES,ADAM17 inh,proKLK7 act,ADAM10 inh,rCAG RNA binder,AHR activator,NR3A LBD binder,proKLK7 act conf,EDANS interfere,others
Cc1nc(-c2noc(-c3cccc(Cl)c3)n2)c(C(F)(F)F)o1,-2,0,0,0,3,0,x,x,
Cc1[nH]c2ccccc2c1C(=O)CSC(=S)N(C)C1CCCCC1,-2,0,-6,1,-1,2,x,x,
C[C@H](NC(=O)c1nc[nH]c1C(=O)N1CCc2ccccc2C1)C(=O)OC(C)(C)C,-1,0,0,-8,8,1,x,x,
COc1ccc(-c2cc(C(=O)Oc3ccc([N+](=O)[O-])cc3)c3ccccc3n2)cc1,i,33*,i,2,8,0,64*,71*,
CCc1c(C)c2cc(Cl)c(O)c(CN3CCCC3)c2oc1=O,i,37*,i,12,x,-2,68*,69*,
COc1ccc(-c2cc(C(=O)OCC(=O)N(C)C)c3ccccc3n2)cc1,-55,50*,-180,1,7,-24,39*,43*,
COc1ccc(C(=O)N2CCCN(C)CC2)cc1S(=O)(=O)N(C)Cc1ccccc1,-5,0,-17,6,-1,1,x,x,
Cc1cc(C)n2nc(SCCCC(=O)c3ccc(F)cc3)nc2n1,1,-1,9,-3,1,-1,x,x,
O=C(NC(=S)Nc1ccc2c(c1)OCCO2)c1cccc(Br)c1,4,0,16,3,17,-7,x,x,
CCCCc1cc(=O)oc2c(CN3CCCC3)c(O)c(Cl)cc12,i,63*,i,5,11,0,71*,82*,
Cc1ccc(NC(=O)C2=CC(c3cccs3)=NS(=O)(=O)N2C)cc1,-4,18*,-6,2,64*,-1,22*,13*,K7 EDANS ctr=i
COC(=O)[C@@H](N)Cc1ccc(O)cc1,x,x,x,x,-1,x,x,x,
COc1ccc(Oc2c(C)oc3c(CN(C)C)c(O)ccc3c2=O)cc1,-295,14*,i,2,0,-1,32*,31*,
CS(=O)(=O)N(CC(=O)N1CCCC1)Cc1ccc(Cl)cc1,5,1,-4,1,-3,-3,x,x,
CCCc1cc(=O)oc2c(CN3CCN(C)CC3)c(O)c(Cl)cc12,i,60*,i,-2,1,2,71*,76*,
COc1ccccc1C(CCN(Cc1cccs1)C(C)=O)c1ccco1 (centres undefined),-4,0,0,12,5,1,x,x,
COc1ccc2oc(-c3ccccc3)cc(=O)c2c1,-324,14*,i,0,x,x,-34,-29,
COC(=O)c1ccc(Oc2c(C)oc3c(CN4CCN(C)CC4)c(O)ccc3c2=O)cc1,i,65*,i,-4,3,0,79*,73*,
CN1CCN(Cc2c(O)c(Cl)cc3c(-c4ccccc4)cc(=O)oc23)CC1,-35,17*,-106,0,0,2,14*,11*,
O=C(Nc1ccccc1C(=O)NCC1CCCO1)c1ccc(Cl)cc1 (centres undefined),0,0,-19,-3,2,0,x,x,
COc1ccc(CCC(=O)Nc2nnc(C(C)(C)C)s2)cc1,-1,-1,6,-3,3,1,x,x,
Cc1ccc(N2C(=O)N(CC(=O)Nc3ccc(F)c(F)c3)C(=O)C2C)cc1 (centres undefined),-5,0,-3,1,6,-5,x,x,
O=C(O)CCC(=O)c1ccc2ccc3cccc4ccc1c2c34,i,26*,i,23,0,x,62*,65*,
CC(=O)Oc1ccc2c(=O)c(Oc3ccccc3)coc2c1OC(C)=O,2,1,5,9,3,3,x,x,
CCOC(=O)c1c(-c2ccccc2)oc2ccc(OCC(=O)NNC(=O)CCCC(=O)O)cc12,-434,13*,i,25,x,-6,-24,-37,
SMILES,ADAM17 inh,proKLK7 act,ADAM10 inh,rCAG RNA binder,AHR activator,NR3A LBD binder,proKLK7 act conf,EDANS interfere,others
COC(=O)[C@@]12CCCCC3=C1N(CCC3)C(=O)[C@H]2CC(=O)NCC12CC3CC(CC(C3)C1)C2,-7,0,-1,2,x,x,x,x,
COc1ccc2oc(-c3ccccc3)c(C(N)=O)c2c1,-173,13*,i,4,2,2,10,18*,
COc1ccc(-c2cc(C(=O)OC3CCOC3=O)c3ccccc3n2)cc1 (centres undefined),-90,97*,-247,18,20,-13,9,12*,
COCCNC(=O)Cc1c(C)c2cc3c(cc2oc1=O)OC(C)(C)CC3,i,13*,i,-2,x,0,15*,10.0*,K7 EDANS ctr=>70
Cc1cc(=O)oc2c(CN3CCN(C)CC3)c(O)c(Cl)cc12,i,58*,i,4,-1,0,76*,77*,
COc1ccc(-c2cc(C(=O)OCc3ccccn3)c3ccccc3n2)cc1,-372,22*,i,5,5,-2,-19,-20,
Cc1cc(C)cc(Oc2coc3c(CN(C)C)c(O)ccc3c2=O)c1,i,71*,i,2,-2,2,69*,80*,
COc1ccc(N(C)C(=O)c2cn(C)c(=O)c3cc(OC)c(OC)cc23)cc1,-5,0,6,-6,4,1,x,x,
CCCc1nc2ccccc2c(C(=O)OCC(=O)NCc2ccc3c(c2)OCO3)c1CC,6,2,8,-4,5,-8,x,x,
C=CCSc1nc(-c2ccccc2)c(C#N)c(=O)[nH]1,-1,0,-6,13,-2,-1,x,x,
Cc1ccc(C(=O)CC2(O)C(=O)N(C)c3ccccc32)s1 (centres undefined),-6,1,-3,-1,-1,0,x,x,
O=C(O)c1cc(-c2ccc(/C=C3/SC(=S)N(Cc4ccccc4)C3=O)o2)ccc1Cl,-4,0,-3,16,x,2,x,x,
CCOC(=O)c1c(-c2ccccc2)oc2ccc(OC(C)C(=O)O)cc12 (centres undefined),-376,36*,i,29,-1,0,6,-15,
CCN(CC)C(=O)C1=C(C)N(Cc2ccccc2)C(=O)C(CC(=O)NC2CCCCC2)C1 (centres undefined),5,1,6,-3,x,x,x,x,
NC(CSCc1ccccc1Cl)C(=O)O (centres undefined),-4,0,-15,1,4,0,x,x,
